Measured values as given in PubChem BioAssay (NCATS).
Inconclusive results are not listed. A number with no mark means an inactive call. Activity calls are given as the source filed them. Calls come from the whole dose curve; as a rule, active = well fitted inhibition curve with a large enough effect; inconclusive = small, poorly fitted or top-dose-only effect; inactive = flat fitted curve, though single readings scatter. *1 amine or outer side, *2 acyl side, *3 side chain or, on linkers, in order; H or OH if unused. Where a SMILES comes first, the peptide text is derived from it. [ ]: non-standard residue; d: D form. The star is where a group is joined. Dolaproine = CO[C@@H]([C@@H]1CCCN1)[C@@H](C)C(=O)O; Dil = CC[C@H](C)[C@H](NC)[C@@H](CC(=O)O)OC; X7 = O=C([C@@H](CC(O)CCl)O[*:1])[*:2]; Doe = c1ccc(C[C@H](N*)c2nccs2)cc1; aIle = CC[C@@H](C)[C@H](N)C(=O)O; NMeV = CN[C@H](C(=O)O)C(C)C; NMeA = CN[C@@H](C)C(=O)O; Aib = CC(C)(N)C(=O)O; βAla = NCCC(=O)O
Potency is the fitted concentration of half-maximal effect.

The compounds below were run against Phospholipid hydroperoxide glutathione peroxidase GPX4 (Homo sapiens) (UniProt P36969) (assay: Primary qHTS Assay for Inhibitors of Recombinant Selenoprotein Glutathione Peroxidase 4 (GPX4) (AID 1845192; note: nearly all actives have a fitted effect of over 65% in size)). Settings: recombinant GPX4, GR-coupled NADPH fluorescence, 15 min; series mostly up to 50 µM; activity change, negative = inhibition: at the top concentration.
Chain of Phospholipid hydroperoxide glutathione peroxidase GPX4 (Homo sapiens) (P36969 whole entry, looked up): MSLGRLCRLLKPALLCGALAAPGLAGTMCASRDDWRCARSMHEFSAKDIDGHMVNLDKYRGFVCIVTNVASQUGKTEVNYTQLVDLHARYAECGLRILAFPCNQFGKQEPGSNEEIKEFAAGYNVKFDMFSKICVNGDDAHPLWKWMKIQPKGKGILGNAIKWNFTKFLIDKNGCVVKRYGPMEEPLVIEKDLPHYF
Source text: Assay Provider: Elias S.J. Arner MD PhD.
Department of Medical Biochemistry and Biophysics
Karolinska Institutet, Solna, Stockholm, Sweden
Selenoprotein glutathione peroxidases (GPX), like the ubiquitously expressed GPX1 and the ferroptosis modulator GPX4, enact their antioxidant activities by reducing hydroperoxides using glutathione. […] GPX1 and GPX4 inhibitors have thus shown promise as anti-cancer agents. Existing inhibitors are often promiscuous, or modulate GPX activity only indirectly, so novel direct inhibitors identified through screening against GPX1 and GPX4 could be valuable. Here, we developed optimized glutathione reductase (GR)-coupled GPX assays for the biochemical high-throughput screen (HTS) of almost 12,000 compounds with known mechanisms of action. Initial hits were triaged using a GR counter-screen, assessed for isoform specificity using a separate GPX2 assay, and were assessed for general selenocysteine-targeting activity using a thioredoxin reductase (TXNRD1) assay. With this suite of assays, we identified novel GPX1/GPX2- and GPX4-specific inhibitors and can here present a validated pipeline for future discovery research for selenoprotein-targeting agents.
SEQUENCE No. (e.g., 1, 2, 3, etc.); […] (e.g., Cells, Incubation, Reagent, etc.); VALUE; DESCRIPTION.
1; Reagent 1; 3 uL; 333.33 nM GPx4 enzyme or no enzyme control in 1536-well, black, solid Greiner assay plate.
2; Compound; 25 nL; Kalypsis pin tool (Wako USA) equipped with a 1536-well pin head.
3; Incubation; 30 min; room temperature.
4; Reagent 2; 1 uL; 500 nM GR, 5 mM GSH, 2.5 mM NADPH solution
5; Reagent 3; 1 uL; 2.5 mM CHP in 50% EtOH.
6; Detection; Fluorescence; ViewLux microplate reader, excitation 340 nm and emission 450 nm.
7; Incubation; 15 min; room temperature.
8; Detection; Fluorescence; ViewLux microplate reader, excitation 340 nm and emission 450 nm.
NOTES (numbers refer to Sequence numbers above)
1. 3 µL of 333.33 nM GPX4 and 0.016% BSA in assay buffer (50 mM Tris-HCl, 2 mM EDTA (pH 7.5), 150 mM NaCl) was added to columns 3-48 of 1536-well plates using a BioRAPTR Flying Reagent Dispenser (Let's Go Robotics (LGR), Carlsbad, CA). A no-enzyme control (0.01% BSA in TES assay buffer) was added to columns 1-2.
2. 25 nL, library and DMSO controls were added to each well with a pin tool (Kalypsys).
3. The assay plates were incubated for 30 minutes at room temperature.
4. 1 µL of master mix (500 nM glutathione reductase (GR), 5 mM reduced glutathione (GSH), 2.5 mM NADPH in assay buffer) was added.
5. 1 µL of cumene hydroperoxide (CHP) ([2.5 mM] in 50% EtOH) was then added within 5 minutes to initiate the reaction. Final concentrations were: 200 nM GPX4, 1 mM GSH, 0.5 mM CHP, 0.5 mM NADPH, 100 nM GR, 0.01% BSA.
6. Initial fluorescence readout (t=0) at 340/450 nm was measured using a ViewLux multimodal detector (PerkinElmer, Waltham, MA).
8. Endpoint fluorescence readout (t=15) at 340/450 nm was measured 15 min after room temperature incubation.
With `OCCN(CCO)CCO` the “activity change, negative = inhibition” value was 2.42%.
For `C=C1[C@@H](O)[C@]2(O)OC[C@]34C2[C@]2(C)C(C[C@H]3OC(=O)[C@H](O)[C@@]14O)C(C)=CC(=O)[C@H]2O` (stereo not given in full), the “activity change, negative = inhibition” value was -10.8% [at 27.8 µM].
In the case of `N#Cc1ccccc1-c1cc(-c2ccccn2)cn(-c2ccccc2)c1=O`, the Potency is reported as 25.5 µM (active).
For `CC[C@H](C)[C@@H]([C@@H](CC(=O)N1CCC[C@H]1[C@H](OC)[C@@H](C)C(=O)N[C@@H](Cc1ccccc1)c1nccs1)OC)N(C)C(=O)[C@@H](NC(=O)C(C)(C)N)C(C)C` (H-[Aib]V[Dil][Dolaproine]-Doe), the “activity change, negative = inhibition” value was -0.416%.
In the case of `CCOC(=O)Nc1ccc(NCc2c(C)cc(C)cc2C)cc1N`, the “activity change, negative = inhibition” value is reported as -7.9%.
With `CC(=O)O[C@H]1C[C@@H](C)O[C@H]2O[C@@H]3CC4CC[C@@H]5C(CC[C@]6(C)[C@@H](C7=CC(=O)OC7)CC[C@]56O)[C@@]4(C=O)C[C@H]3O[C@]21O` (stereo not given in full) the “activity change, negative = inhibition” value was -5.6% [at 15.3 µM].
`O=C1CN=C(c2ccccc2Cl)c2cc(Br)ccc2N1` was tested, and the “activity change, negative = inhibition” value was 6.56%.
With `C[C@]12CC[C@H](O)CC1=CC[C@@H]1C2CC[C@]2(C)[C@@H](C3=CC(=O)OC3)CC[C@]12O` (stereo not given in full) the “activity change, negative = inhibition” value was -1.44% [at 27.8 µM].
With `C=CC(C)(C)C12C=C(O)C(=O)N3/C(=C\c4cnc[nH]4)C(=O)NC31N(OC)c1ccccc12` (stereo not given) the “activity change, negative = inhibition” value was -7.07% [at 27.8 µM].
With `C#C[C@]1(O)CC[C@H]2[C@@H]3CC[C@H]4Cc5nc6nc7ccccc7n6cc5C[C@]4(C)[C@H]3CC[C@@]21C` the “activity change, negative = inhibition” value was -8.3%.
For `CN1C(=O)C(Cc2ccc3ccccc3c2)N=C(c2ccc(O)cc2)c2cc(Cl)ccc21` (stereo not given), the “activity change, negative = inhibition” value was -9.73%.
In the case of `CC(C)(C)[C@]1(O)C[C@@H]2OC(=O)C[C@@]23C(=O)O[C@@H]2OC(=O)[C@@H](O)[C@]213`, the “activity change, negative = inhibition” value is reported as -15.8% [at 27.8 µM].
`C/C1=C/[C@@H](C)C/C=C/[C@H]2[C@@H]3O[C@]3(C)[C@@H](C)[C@H]3[C@H](Cc4c[nH]c5ccccc45)NC(=O)[C@]32C(=O)/C=C\C(=O)[C@@H]1O` was tested, and the “activity change, negative = inhibition” value was -8.18% [at 27.8 µM].
For `C[C@@H]1O[C@@H](OC2CCC3(C=O)C(CCC4C3CCC3(C)C(C5=CC(=O)OC5)C(O)CC43O)C2)[C@H](O)[C@H](O)[C@H]1O[C@@H]1O[C@H](CO)[C@@H](O)[C@H](O)[C@H]1O` (stereo not given in full), the “activity change, negative = inhibition” value was 4.83% [at 15.3 µM].
With `CC1CCCCCC(=O)c2c(O)cc(O)cc2CC(=O)O1` (stereo not given) the “activity change, negative = inhibition” value was -4.57%.
For `O=C(C[C@@H]1NCCC[C@H]1O)Cn1cnc2ccccc2c1=O`, the “activity change, negative = inhibition” value was 0.717%.
With `CNc1ccc2oc(C[C@H]3O[C@@]4(CC[C@H]3C)O[C@H](C(C)C(=O)c3ccc[nH]3)[C@H](C)C[C@H]4C)nc2c1C(=O)O` (stereo not given in full) the “activity change, negative = inhibition” value was -28.8%.
In the case of `c1ccc(C2(c3ccccc3)OC[C@@H]([C@H]3CCCCN3)O2)cc1`, the “activity change, negative = inhibition” value is reported as -4.41%.
`N#CC(O[C@@H]1O[C@H](CO)[C@@H](O)[C@H](O)[C@H]1O)c1ccccc1` (stereo not given in full) was tested, and the “outcome” value was “inactive”.
In the case of `CN(C(=O)CN1C(=O)COc2cc(Cl)c(Cl)cc21)[C@@H](CN1CCCC1)c1ccc(-c2cccc(C(N)=O)c2)cc1`, the “activity change, negative = inhibition” value is reported as -18.4%.
`CO[C@H]1C[C@H](O[C@H]2CC[C@]3(CO)[C@H]4CC[C@]5(C)[C@@H](C6=CC(=O)OC6)CC[C@]5(O)[C@@H]4CC[C@]3(O)C2)O[C@H](C)[C@H]1O` was tested, and the “activity change, negative = inhibition” value was -12.7% [at 27.8 µM].
With `CC(=O)OC[C@]12C[C@H](OC(=O)CC(C)C)C(C)=C[C@H]1O[C@@H]1[C@H](O)[C@@H](O)[C@@]2(C)[C@]12CO2` the “outcome” value was “inactive [at 27.8 µM]”.
For `CCC(C)C1NC(=O)C(C(C)=O)=C1O` (stereo not given), the “activity change, negative = inhibition” value was -3.92%.
`CC(=O)OC[C@]12C[C@H](OC(=O)CC(C)C)C(C)=C[C@H]1O[C@@H]1[C@H](O)C[C@@]2(C)[C@]12CO2` was tested, and the “activity change, negative = inhibition” value was 2.41% [at 27.8 µM].
For `C=C1[C@@]23C(=O)O[C@H](C)[C@]24O[C@@]2(C(=C)[C@]5(C=CC(=O)OC5(C)C)CC[C@]32C)[C@H](O)[C@@]1(C)OC4=O`, the “activity change, negative = inhibition” value was -20.6% [at 27.8 µM].
For `CC(=O)O[C@@H]1[C@@H](O)[C@H]2O[C@@H]3C=C(C)[C@@H](O)C[C@]3(CO)[C@]1(C)[C@]21CO1`, the “activity change, negative = inhibition” value was -5.03% [at 27.8 µM].
For `FC(F)(F)c1ccc(N2CCNCC2)nc1Cl`, the “activity change, negative = inhibition” value was 1.91%.
`C=C(CO)[C@@]12O[C@@H]1[C@@]1(C)C(=CC2=O)CC[C@@H](O)[C@@H]1C` was tested, and the “activity change, negative = inhibition” value was -13.6%.
For `COC1CC(O[C@H]2CC[C@]3(C)C4CC[C@]5(C)[C@@H](C6=CC(=O)OC6)[C@@H](OC(C)=O)C[C@]5(O)C4CC[C@@H]3C2)OC(C)C1O` (stereo not given in full), the “activity change, negative = inhibition” value was -18.6% [at 27.8 µM].
With `CN1CCC2=C(C1)c1ccccc1Cc1ccccc12` the Potency was “inactive”.
In the case of `CO[C@@H]1C[C@H](O[C@H]2CC[C@@]3(C)C(CCC4C3CC[C@]3(C)[C@@H](C5=CC(=O)OC5)[C@@H](OC(C)=O)CC43O)C2)O[C@H](C)[C@@H]1O[C@H]1O[C@H](CO[C@@H]2O[C@H](CO)[C@@H](O)[C@H](O)[C@H]2O)[C@@H](O)[C@H](O)[C@H]1O` (stereo not given in full), the “activity change, negative = inhibition” value is reported as -2.8% [at 15.3 µM].
`C[C@@H](CN1CCC2(CC1)C(=O)NCN2c1cccc(F)c1)NC(=O)c1ccc(Br)cc1` was tested, and the “activity change, negative = inhibition” value was 3.35%.
In the case of `CC[C@@H](C)[C@@H]1NC(=O)[C@@H]2CCCN2C(=O)[C@@H](CC(O)CCl)OC(=O)CCNC(=O)[C@H](C)N(C)C(=O)[C@H](C(C)C)N(C)C1=O` (stereo not given in full) (cyclo([NMeA][βAla][X7]P[aIle][NMeV])), the “activity change, negative = inhibition” value is reported as -6.33% [at 15.3 µM].
With `CO[C@H]1[C@@H](O)CC(OC2[C@@H](O)CC(OC3[C@@H](O)C[C@H](OC4CC[C@@]5(C)C(CCC6C5CC(O)[C@]5(C)[C@H](C7=CC(=O)OC7)CCC65O)C4)O[C@@H]3C)O[C@@H]2C)O[C@@H]1C` (stereo not given in full) the “outcome” value was “inactive [at 100 µM]”.
With `CC1=CC(=O)[C@@H](O)[C@@]2(C)C1C[C@H]1OC(=O)[C@H](O)[C@@]3(O)[C@@H](C)[C@@H](O)[C@H](O)C2[C@@]13C` (stereo not given in full) the “activity change, negative = inhibition” value was -6.08% [at 27.8 µM].
`COc1ccc(C23CCC(=O)C=C2N(C)CC3)cc1OC` (stereo not given) was tested, and the “activity change, negative = inhibition” value was -17.5%.
With `CC1=CC(=O)[C@@H](O)[C@]2(C)C3[C@@H](O)[C@@H]4OC(=O)[C@@H]([C@H]4C)[C@]3(C)C(=O)[C@H](O)[C@@H]12` (stereo not given in full) the “activity change, negative = inhibition” value was 4.23% [at 27.8 µM].
In the case of `O=C(OC[C@H]1O[C@@H](Oc2ccc(O)cc2CO)[C@H](O)[C@@H](O)[C@@H]1O)c1ccccc1`, the “activity change, negative = inhibition” value is reported as -0.377% [at 27.8 µM].
For `CC(=O)[C@@]1(O)CC[C@H]2[C@@H]3CCC4=CC(=O)CC[C@]4(C)C3(F)[C@@H](O)C[C@@]21C` (stereo not given in full), the “outcome” value was “inactive”.
With `C/C=C1/CN2CC[C@]34C(=Nc5ccc(OC)cc53)C2C[C@@H]1C4(CO)C(=O)OC` (stereo not given in full) the “activity change, negative = inhibition” value was -13% [at 27.8 µM].
